Experimental findings from PubChem BioAssay (EPA / NIEHS) are described below.

Several values for one entry are separate records, joined by “and”; a condition that tells them apart may be missing. Identical values can stand only once. Activity calls are given as the source filed them. How the source made its calls: active means hit-call score of the fitted dose curve at least 0.9, where 1 is the maximum; inactive means score below 0.9.

Holding throughout (settings): mRNA level, 48 h; actives raise or lower the signal
Read-out in assay [1]: Alkaline Phosphatase, Placental (ALPP) gene, ALPP (gene 250)
The assay can be described thus: LTEA_HepaRG_ALPP: Life Technologies and Expression Analysis (LTEA) Assay for Alkaline Phosphatase, Placental (ALPP) gene using HepaRG (AID 2283468).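 On AC50: differentiated human HepaRG liver cells in serum-free induction medium.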 The procedure, abridged:
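Expression of ALPP was quantified by qRT-PCR against three housekeeping genes in human HepaRG cultures treated for 48 h with an eight-point concentration series up to 100 uM. Activity in either direction was fitted relative to 0.5% DMSO.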

Read-out in assay [2]: Bcl-2 (BAD) gene, BAD (gene 572)
Description: LTEA_HepaRG_BAD: Life Technologies and Expression Analysis (LTEA) Assay for Bcl-2 (BAD) gene using HepaRG (AID 2283469). Put shortly:
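HepaRG, 48 h exposure, 8-pt half-log curve from 100 uM in 0.5% DMSO, duplicates. Readout: TaqMan qRT-PCR for BAD mRNA, housekeeping-normalised (ACTB/GAPDH/POLR2A); gain or loss fitted against DMSO baseline.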

Read-out in assay [3]: Bcl-2 (BAX) gene, BAX (gene 581)
The assay can be described thus: LTEA_HepaRG_BAX: Life Technologies and Expression Analysis (LTEA) Assay for Bcl-2 (BAX) gene using HepaRG (AID 2283470). The procedure, abridged:
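Gene expression measured by Fluidigm qRT-PCR with three housekeeping genes for normalisation. HepaRG cells, plated 48 h beforehand, treated 48 h at up to 100 uM (8-point, half-log) in 0.5% DMSO. Bidirectional fitting versus DMSO.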

Read-out in assay [4]: adenosine kinase (ADK) gene, ADK (gene 132)
The assay can be described thus: LTEA_HepaRG_ADK: Life Technologies and Expression Analysis (LTEA) Assay for adenosine kinase (ADK) gene using HepaRG (AID 2283471). The procedure, abridged: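 Read-out is ADK transcript level measured by qRT-PCR and normalised to three housekeeping genes. Cells are human HepaRG, dosed for 48 h at up to 100 uM in 0.5% DMSO. Gain or loss of signal is fitted against DMSO controls.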

Read-out in assay [5]: Alpha-fetoprotein (AFP) gene, AFP (gene 174)
Description: LTEA_HepaRG_AFP: Life Technologies and Expression Analysis (LTEA) Assay for Alpha-fetoprotein (AFP) gene using HepaRG (AID 2283472). The procedure, abridged:
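AFP transcript measured by TaqMan qRT-PCR with three housekeeping genes for normalization, after 48 h chemical treatment of HepaRG cells (top 100 uM, half-log steps, 0.5% DMSO). Gain or loss fitted against vehicle.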

Read-out in another assay: BCL2L11 (gene 10018)
The assay can be described thus: LTEA_HepaRG_BCL2L11: Life Technologies and Expression Analysis (LTEA) Assay for Bcl-2 (BCL2L11) gene using HepaRG (AID 2283473). Put shortly: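 Cells were plated, cultured 48 h, switched to serum-free induction medium, then dosed in duplicate for 48 h at eight half-log concentrations up to 100 uM. Lysates underwent RNA isolation and TaqMan qRT-PCR; gain or loss versus DMSO was fitted.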

Read-out in assay [6]: Apolipoprotein A-V (APOA5) gene, APOA5 (gene 116519)
Description: LTEA_HepaRG_APOA5: Life Technologies and Expression Analysis (LTEA) Assay for Apolipoprotein A-V (APOA5) gene using HepaRG (AID 2283474). Put shortly:
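Human liver HepaRG cells are treated 48 h with test chemicals (100 uM top, half-log dilutions, 0.5% DMSO). APOA5 mRNA induction or loss is measured by qRT-PCR relative to vehicle.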

Read-out in assay [7]: Apoptosis regulator Bcl-2 (Homo sapiens) (UniProt P10415)
The assay can be described thus: LTEA_HepaRG_BCL2: Life Technologies and Expression Analysis (LTEA) Assay for Bcl-2 gene using HepaRG (AID 2283475). The procedure, abridged: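 qRT-PCR of BCL2 transcript, normalized to three housekeeping genes (ACTB, GAPDH, POLR2A), after 48 h chemical exposure of HepaRG cells; concentrations top 100 uM with half-log dilutions, 0.5% DMSO vehicle, duplicates; changes up or down fitted relative to vehicle.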

Read-out in assay [8]: Bcl-2 (BID) gene, BID (gene 637)
The assay can be described thus: LTEA_HepaRG_BID: Life Technologies and Expression Analysis (LTEA) Assay for Bcl-2 (BID) gene using HepaRG (AID 2283476). The procedure, abridged: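 Duplicate 48 h treatments of HepaRG cells in serum-free induction medium spanned 100 uM downward in half-log steps, 0.5% DMSO. Transcript change quantified by qRT-PCR against three housekeeping genes, fitted up or down versus DMSO.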

Read-out in the next assay: Caspase-3 (Homo sapiens) (UniProt P42574)
The assay can be described thus: LTEA_HepaRG_CASP3: Life Technologies and Expression Analysis (LTEA) Assay for cysteine-aspartic acid protease (CASP3) using HepaRG (AID 2283477). The procedure, abridged: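 In HepaRG liver cells dosed for 48 h at up to 100 uM (eight-point, duplicate), CASP3 expression changes are scored by qRT-PCR. Activity is fitted in both directions with 0.5% DMSO as baseline.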

Read-out in assay [9]: Cytochrome P450 (CYP24A1), CYP24A1 (gene 1591)
Description: LTEA_HepaRG_CYP24A1: Life Technologies and Expression Analysis (LTEA) Assay for Cytochrome P450 (CYP24A1) using HepaRG (AID 2283478). Put shortly: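 Human liver HepaRG cultures receive each chemical for 48 h across an eight-point half-log series topping at 100 uM in 0.5% DMSO. Induction or suppression of CYP24A1 mRNA is scored relative to vehicle after housekeeping-gene normalization.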

Read-out in assay [10]: Cytochrome P450 (CYP1A2), CYP1A2 (gene 1544)
Description: LTEA_HepaRG_CYP1A2: Life Technologies and Expression Analysis (LTEA) Assay for Cytochrome P450 (CYP1A2) using HepaRG (AID 2283479). The procedure, abridged: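 Assesses CYP1A2 mRNA in human HepaRG liver cells after 48 h chemical exposure at up to 100 uM. Values come from qRT-PCR with bidirectional curve fitting relative to DMSO.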

Read-out in assay [11]: cysteine-aspartic acid protease (CASP8), CASP8 (gene 841)
The assay can be described thus: LTEA_HepaRG_CASP8: Life Technologies and Expression Analysis (LTEA) Assay for cysteine-aspartic acid protease (CASP8) using HepaRG (AID 2283480). The procedure, abridged:
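qRT-PCR readout of CASP8 mRNA, normalized to three housekeeping genes, after 48 h chemical exposure of HepaRG cells; 8-point half-log series, top 100 uM, 0.5% DMSO vehicle. Bidirectional curve fitting against DMSO baseline.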

Read-out in assay [12]: Cytochrome P450 (CYP2B6), CYP2B6 (gene 1555)
Description: LTEA_HepaRG_CYP2B6: Life Technologies and Expression Analysis (LTEA) Assay for Cytochrome P450 (CYP2B6) using HepaRG (AID 2283481). The procedure, abridged:
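Using 48 h treatment of HepaRG cells in serum-free induction medium, concentrations spanned half-log steps from 100 uM in 0.5% DMSO vehicle. CYP2B6 mRNA induction or loss is scored by qRT-PCR against DMSO.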

Read-out in assay [13]: Cytochrome P450 2C19 (Homo sapiens) (UniProt P33261)
Description: LTEA_HepaRG_CYP2C19: Life Technologies and Expression Analysis (LTEA) Assay for CYP2C19 using HepaRG (AID 2283482). Put shortly: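 Human HepaRG liver cells received test chemicals for 48 h (highest 100 uM, half-log dilutions in 0.5% DMSO). CYP2C19 mRNA induction or loss is read by multiplexed qRT-PCR and fitted in both directions versus vehicle.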

Read-out in another assay: CYP2C8 (gene 1558)
Description: LTEA_HepaRG_CYP2C8: Life Technologies and Expression Analysis (LTEA) Assay for CYP2C8 using HepaRG (AID 2283483). Put shortly: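 HepaRG (human liver line), 48 h chemical exposure, 8-pt half-log series from 100 uM, 0.5% DMSO vehicle. Readout: CYP2C8 transcript by qRT-PCR, housekeeping-normalized. Bidirectional fit vs DMSO baseline.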

Read-out in another assay: CYP2C9 (gene 1559)
The assay can be described thus: LTEA_HepaRG_CYP2C9: Life Technologies and Expression Analysis (LTEA) Assay for CYP2C9 using HepaRG (AID 2283484). Put shortly: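 HepaRG, 48 h dosing, 8-pt half-log series, top 100 uM, 0.5% DMSO vehicle. Read-out: CYP2C9 transcript by TaqMan qRT-PCR, housekeeping-normalized (ACTB/GAPDH/POLR2A). Gain or loss fitted vs DMSO baseline.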

Read-out in a further assay: CYP2E1 (gene 1571)
Description: LTEA_HepaRG_CYP2E1: Life Technologies and Expression Analysis (LTEA) Assay for CYP2E1 using HepaRG (AID 2283485). The procedure, abridged:
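CYP2E1 transcript measured by Fluidigm qRT-PCR against three housekeeping genes in human HepaRG cells treated 48 h (top 100 uM, half-log steps, 0.5% DMSO vehicle). Gain or loss fitted relative to DMSO baseline.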

Read-out in the next assay: CYP4A11 (gene 1579)
Description: LTEA_HepaRG_CYP4A11: Life Technologies and Expression Analysis (LTEA) Assay for CYP4A11 using HepaRG (AID 2283486). Put shortly: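 Readout is CYP4A11 mRNA induction or suppression (qRT-PCR, ACTB/GAPDH/POLR2A normalization) in human HepaRG cells after 48 h chemical treatment, concentrations to 100 uM in 0.5% DMSO, fitted bidirectionally against vehicle.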

Read-out in assay [14]: Cytochrome P450 3A4 (Homo sapiens) (UniProt P08684)
Description: LTEA_HepaRG_CYP3A4: Life Technologies and Expression Analysis (LTEA) Assay for CYP3A4 using HepaRG (AID 2283487). The procedure, abridged: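 HepaRG, 48 h exposure, 8-pt CRC from 100 uM (half-log), 0.5% DMSO, duplicates; serum-free induction medium. Readout: CYP3A4 mRNA, qRT-PCR, ACTB/GAPDH/POLR2A normalization. Bidirectional fit vs DMSO.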

Chain of Apoptosis regulator Bcl-2 (Homo sapiens) (P10415 whole entry, looked up): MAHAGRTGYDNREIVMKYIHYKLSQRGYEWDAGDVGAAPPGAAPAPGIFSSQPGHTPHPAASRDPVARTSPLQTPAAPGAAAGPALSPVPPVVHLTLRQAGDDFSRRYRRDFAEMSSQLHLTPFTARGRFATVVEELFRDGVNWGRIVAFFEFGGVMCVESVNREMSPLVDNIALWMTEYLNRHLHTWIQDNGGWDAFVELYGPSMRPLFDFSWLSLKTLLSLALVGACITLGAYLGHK
Chain of Cytochrome P450 2C19 (Homo sapiens) (P33261 whole entry, looked up): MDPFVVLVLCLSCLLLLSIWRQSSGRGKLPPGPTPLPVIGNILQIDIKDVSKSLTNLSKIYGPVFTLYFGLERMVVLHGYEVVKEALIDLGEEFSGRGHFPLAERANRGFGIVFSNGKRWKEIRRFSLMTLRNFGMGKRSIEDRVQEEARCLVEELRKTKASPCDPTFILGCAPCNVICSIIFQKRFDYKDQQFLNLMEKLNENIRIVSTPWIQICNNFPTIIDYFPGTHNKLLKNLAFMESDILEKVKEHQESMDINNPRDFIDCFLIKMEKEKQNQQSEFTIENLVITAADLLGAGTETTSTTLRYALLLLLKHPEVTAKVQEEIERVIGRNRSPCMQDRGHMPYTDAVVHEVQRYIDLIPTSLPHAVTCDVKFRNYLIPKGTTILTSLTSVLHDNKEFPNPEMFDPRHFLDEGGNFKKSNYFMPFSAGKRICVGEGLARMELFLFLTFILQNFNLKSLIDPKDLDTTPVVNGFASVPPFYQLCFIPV
Chain of Caspase-3 (Homo sapiens) (P42574 whole entry, looked up): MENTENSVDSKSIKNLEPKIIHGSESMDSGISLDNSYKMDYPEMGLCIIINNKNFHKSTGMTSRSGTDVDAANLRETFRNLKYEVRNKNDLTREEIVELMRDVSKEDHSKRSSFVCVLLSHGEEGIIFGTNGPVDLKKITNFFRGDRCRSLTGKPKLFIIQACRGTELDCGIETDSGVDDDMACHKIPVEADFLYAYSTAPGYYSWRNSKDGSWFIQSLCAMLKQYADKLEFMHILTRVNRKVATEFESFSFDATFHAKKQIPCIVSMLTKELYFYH
Chain of Cytochrome P450 3A4 (Homo sapiens) (P08684 whole entry, looked up): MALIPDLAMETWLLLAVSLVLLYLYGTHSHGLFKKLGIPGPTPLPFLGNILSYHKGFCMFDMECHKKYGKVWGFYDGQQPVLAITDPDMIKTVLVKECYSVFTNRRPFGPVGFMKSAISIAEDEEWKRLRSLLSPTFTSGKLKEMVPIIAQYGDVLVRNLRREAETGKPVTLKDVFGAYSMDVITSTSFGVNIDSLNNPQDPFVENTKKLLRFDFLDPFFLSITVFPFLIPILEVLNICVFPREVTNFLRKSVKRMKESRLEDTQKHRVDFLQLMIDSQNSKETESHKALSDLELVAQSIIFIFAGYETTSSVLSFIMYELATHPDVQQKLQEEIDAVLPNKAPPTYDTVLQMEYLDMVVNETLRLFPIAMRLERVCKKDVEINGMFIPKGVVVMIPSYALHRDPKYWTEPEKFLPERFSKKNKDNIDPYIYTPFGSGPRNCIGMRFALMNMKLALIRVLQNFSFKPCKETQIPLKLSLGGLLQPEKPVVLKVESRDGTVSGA

As usually defined, the AC50 is the midpoint of the concentration-response curve, whichever way the signal moves. As to `CCOC(=O)CC(SP(=S)(OC)OC)C(=O)OCC` (stereo not drawn), the outcome (in assay [1]; in assay [2]; in assay [3]; in assay [4]; in assay [5]; with BCL2L11 (gene 10018)) was inactive. For the same compound, the outcome (in assay [6]; in [7]; in assay [8]; in the assay with Caspase-3 (Homo sapiens); in assay [9]; in assay [11]) was inactive. Moreover, the outcome (in assay [13]; with CYP2C8 (gene 1558); with CYP2C9 (gene 1559); in the assay with CYP2E1 (gene 1571); with CYP4A11 (gene 1579); in assay [14]) was inactive. For the same compound, the results for the AC50 in [10] and in [12] were 13.8 µM (active) and 50 µM (active), respectively.
Turning to `CO/C=C(/C(=O)OC)c1ccccc1Oc1cc(Oc2ccccc2C#N)ncn1`, the AC50 is 41.4 µM (active) and 50 µM (active) and 34 µM (active) in [1]; 77.2 µM (active) and 69 µM (active) and 72.1 µM (active) in assay [3]; 37.9 µM (active) and 69.5 µM (active) and 25.5 µM (active) in [5]; 84.5 µM (active) and 73.8 µM (active) and 84.6 µM (active) with BCL2L11 (gene 10018); 86.3 µM (active) and 85.9 µM (active) and 86.9 µM (active) in assay [7]; 84.5 µM (active) and 65.9 µM (active) and 66.5 µM (active) in assay [10]. Moreover, the AC50 in assay [12] is 75.2 µM (active) and 72.2 µM (active) and 71.5 µM (active); in assay [13], 84.1 µM (active) and 83.3 µM (active) and 82.3 µM (active); in the assay with CYP2C8 (gene 1558), 79.9 µM (active) and 79.2 µM (active) and 78.1 µM (active); with CYP2C9 (gene 1559), 79.1 µM (active) and 79 µM (active) and 93.4 µM (active); in the assay with CYP2E1 (gene 1571), 34.6 µM (active) and 50 µM (active) and 33.2 µM (active); with CYP4A11 (gene 1579) it was 66.4 µM (active) and 68.3 µM (active) and 40.2 µM (active). The compound was classed as inactive (in assay [2]; in assay [4]; in assay [8]; with Caspase-3 (Homo sapiens); in assay [9]; in assay [11]).
